Assay outcomes deposited in PubChem by Broad Institute.
T cruzi growth = T. cruzi intracellular proliferation inhibitors, primary screen, cell-based, beta-gal Tulahuen parasites, NIH3T3 host, luminescence; T. cruzi beta-gal in NIH3T3, GalScreen luminescence, 90 h; inhibition, % at 8.34 µM; 5.9% of 77,000 active; AID 624255, 2012;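 active means mean inhibition above about 93%, with at least 55% of replicates each passing it, limit read from the data, passing the limit was not always enough; inconclusive means only one of those two conditions holds; inactive means neither condition holds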
C diff HTS = C. difficile growth inhibitors, primary screen, HTS | Clostridium difficile clinical isolate growth, OD600, 24 h; stronger effect = lower value | growth activity, negative = inhibition, % at 16 µg/mL (by protocol) | 0.25% of 86,000 active | AID 1259249, 2017;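 active means mean growth activity at or below -80% and every replicate also at or below -80%; inconclusive means mean at or below -80% but some replicate above -80%; inactive means mean growth activity above -80%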
Pf Dd2 growth = P. falciparum Dd2 growth inhibitors, primary screen, SYBR Green fluorescence, single dose replicates | 72 h; stronger effect = lower value | activity change, % at 10 µM | 2.3% of 94,000 active | AID 1159554, 2015; in the data active means activity change below about -80%; inconclusive means no clear call, values can overlap the other calls
Hits are given with their value; – = inactive; ? = inconclusive; · = no result shown; ! = a repeat was not active. A selection: hits, their analogues and other compounds. The true share with any hit is near 6.7%.

SMILES	T cruzi growth	C diff HTS	Pf Dd2 growth
C[C@@H]1CCCCO[C@@H](CN(C)Cc2ccccc2)[C@@H](C)CN([C@H](C)CO)C(=O)c2cc(NC(=O)Nc3ccc4c(c3)OCO4)ccc2O1	–	–	–
C[C@@H]1CN([C@@H](C)CO)C(=O)c2cccc(NC(=O)Nc3ccc(F)cc3)c2O[C@@H]1CN(C)Cc1ccc(C(F)(F)F)cc1	–	-92	–
C[C@@H]1CN([C@@H](C)CO)C(=O)Cc2cc(N(C)C)ccc2O[C@@H]1CN(C)Cc1ccc(C(F)(F)F)cc1	–	–	–
C[C@H]1CN([C@@H](C)CO)C(=O)c2c(c3ccccc3n2C)-c2ccccc2CO[C@H]1CN(C)C(=O)c1cc(Cl)cc(Cl)c1	·	–	-87.9
C[C@@H]1CN([C@H](C)CO)C(=O)c2cc(NS(=O)(=O)c3cn(C)cn3)ccc2O[C@H]1CN(C)Cc1ccc2c(c1)OCO2	–	·	–
Cc1ccc(S(=O)(=O)Nc2ccc3c(c2)C(=O)N([C@@H](C)CO)C[C@H](C)[C@@H](CN(C)Cc2ccc(C(=O)O)cc2)OCCCC[C@H](C)O3)cc1	·	·	–
C[C@@H]1CN([C@@H](C)CO)C(=O)c2cccc(NC(=O)CCCCCC(=O)Nc3ccccc3N)c2O[C@@H]1CN(C)Cc1ccc(Cl)c(Cl)c1	–	·	-93
Cc1ccc(S(=O)(=O)N(C)C[C@@H]2OCCCC[C@H](C)Oc3ccc(NS(=O)(=O)c4ccccc4)cc3C(=O)N([C@@H](C)CO)C[C@@H]2C)cc1	110	–	–
CCS(=O)(=O)Nc1ccc2c(c1)C(=O)N(C)[C@@H]1CC[C@@H](CC(=O)N[C@@H]3CCN(Cc4ccccc4)C3)O[C@@H]1CO2	–	·	·
CO[C@@H]1CN(C)C(=O)c2ccc(NC(C)=O)cc2OC[C@H](C)N(C(=O)Cc2ccccn2)C[C@H]1C	–	·	–
C[C@H](CO)N1C[C@H](C)[C@H](CN(C)Cc2ccc(C(F)(F)F)cc2)Oc2c(NC(=O)C3CCCCC3)cccc2C1=O	–	–	–
CN(C)c1ccc2c(c1)[C@@H]1C[C@@H](CC(=O)NCc3ccncc3)O[C@@H](CO)[C@@H]1O2	–	·	–
CCCN(C)C[C@H]1Oc2ncc(C#CC3CC3)cc2C(=O)N([C@H](C)CO)C[C@H]1C	–	–	-83
CNC(=O)C[C@@H]1CC[C@H]2[C@@H](COc3ccc(NC(=O)c4cccs4)cc3C(=O)N2C)O1	–	–	–
C[C@@H]1CN([C@@H](C)CO)C(=O)c2cc(NS(C)(=O)=O)ccc2O[C@@H](C)CCCCO[C@@H]1CN(C)Cc1ccccc1	–	–	-95
C[C@@H]1CN([C@@H](C)CO)C(=O)c2cccc(NC(=O)c3ccc(-c4nccs4)cc3)c2O[C@@H]1CN(C)C(=O)Nc1cccc2ccccc12	–	–	-86
C[C@@H]1CN([C@H](C)CO)C(=O)c2cc(NS(=O)(=O)c3ccc(Cl)cc3)ccc2O[C@@H](C)CCCCO[C@@H]1CN(C)Cc1ccccc1	–	–	–
CN1c2ccc(Br)cc2[C@H]2[C@H](CCN2S(=O)(=O)c2ccc(F)cc2)[C@H]1CO	–	–	–
CC(C)CC#Cc1ccc([C@@H]2[C@H](CO)N3CCCCN(S(=O)(=O)Cc4ccccc4)C[C@@H]23)cc1	–	–	-84.4
OC[C@H]1[C@@H](c2ccc(C#Cc3ccccc3)cc2)[C@H]2CN(Cc3cncnc3)CCCCN21	–	–	–
COCC(=O)N1CC2(C1)CN(Cc1ccccn1)[C@@H](CO)c1[nH]c3cc(OC)ccc3c12	·	–	-82
COc1ccc(NC(=O)Nc2ccc3c(c2)C(=O)N([C@@H](C)CO)C[C@@H](C)[C@H](CN(C)C(=O)Cc2ccccc2)OCCCC[C@H](C)O3)cc1	–	–	–
O=C(NCC1CC1)[C@H]1[C@H](CO)[C@H]2Cn3c(ccc(-c4cccc(F)c4)c3=O)[C@H]2N1CC1CCOCC1	–	–	·
CNC[C@@H]1OCCCC[C@@H](C)Oc2ccc(NS(=O)(=O)c3ccccc3)cc2C(=O)N([C@H](C)CO)C[C@@H]1C	–	–	–
COc1ccc(S(=O)(=O)N2CCCCN3[C@H](CO)[C@H](c4ccc(C#CC(C)C)cc4)[C@@H]3C2)cc1	–	–	–
SMILES	T cruzi growth	C diff HTS	Pf Dd2 growth
COc1ccc(C#Cc2cnc3c(c2)C(=O)N([C@@H](C)CO)C[C@@H](C)[C@@H](CN(C)C(=O)c2ccccc2F)O3)cc1	–	–	–
C[C@@H]1CCCCO[C@@H](CN(C)Cc2ccc(C(=O)Nc3ccccc3N)cc2)[C@@H](C)CN([C@H](C)CO)C(=O)c2cc(NC(=O)CCC(F)(F)F)ccc2O1	·	–	-92
C[C@@H]1CN([C@H](C)CO)C(=O)c2ccccc2-c2ccccc2CO[C@H]1CN(C)C(=O)Nc1cccc(C(F)(F)F)c1	–	–	-87
CCC(=O)N1CCC2(CC1)CN(Cc1cccc(Cl)c1)[C@H](CO)c1c2c2ccc(OC)cc2n1C	·	–	-89.0
O=C(C[C@@H]1CC[C@H]2[C@@H](COC[C@H](O)CN2Cc2cccc(-c3ccncc3)c2)O1)N1CCCCC1	–	·	–
CO[C@H]1CN(C)C(=O)c2cc(NC(=O)c3nc4ccccc4s3)ccc2OC[C@@H](C)N(Cc2ccncc2)C[C@H]1C	–	–	·
C[C@H](CO)N1C[C@H](C)[C@@H](CN(C)C(=O)Cc2cccnc2)Oc2cc(C#Cc3ccccc3F)ccc2S1(=O)=O	·	–	-84
C[C@H]1CN([C@@H](C)CO)C(=O)c2c(c3ccccc3n2C)-c2ccccc2CO[C@@H]1CN(C)Cc1ccc(Cl)c(Cl)c1	·	–	-88
CS(=O)(=O)N1[C@@H]2c3ccc(C4=CCCCC4)c(=O)n3C[C@H]1[C@H](CO)[C@H]2C(=O)N1CCOCC1	–	–	–
CCCNC(=O)N[C@H]1CC[C@H](CC(=O)NC2CCC2)O[C@@H]1CO	–	·	–
C[C@@H]1CN([C@@H](C)CO)C(=O)c2cc(C#CC3CCCCC3)cnc2O[C@H]1CN(C)Cc1cccnc1	·	–	–
C[C@H]1CCCCO[C@H](CN(C)C(=O)Nc2ccc(C(F)(F)F)cc2)[C@@H](C)CN([C@@H](C)CO)C(=O)c2cc(NS(=O)(=O)c3ccc(F)cc3)ccc2O1	–	–	-82
COc1ccc(-c2ccc([C@@H]3[C@H](C#N)N(C(=O)c4cccnc4)[C@H]3CO)cc2)cc1	–	–	–
CNC[C@H]1Oc2c(NS(=O)(=O)c3ccccc3)cccc2C(=O)N([C@@H](C)CO)C[C@@H]1C	·	–	–
N#C[C@H]1[C@@H](c2ccc(-c3cccc(F)c3)cc2)[C@@H](CO)N1c1nc(-c2ccccc2)cs1	–	–	–
O=C(Nc1ccc(F)cc1)N[C@@H]1C[C@@H]2O[C@@H](CO)CC[C@@H]2O[C@@H]1CCc1ccc(C2=CCCC2)cc1	·	–	–
CNC[C@H]1Oc2ccc(NC(=O)CCC(F)(F)F)cc2CC(=O)N([C@@H](C)CO)C[C@H]1C	–	–	–
CN(C)CC(=O)N[C@H]1CC[C@H](CC(=O)NCc2ccc(Cl)cc2)O[C@@H]1CO	–	–	–
